The values that follow come from ChEMBL document CHEMBL2218924, “A broad activity screen in support of a chemogenomic map for kinase signalling research and drug discovery” (Biochem J, 2013).

The target in the assay is T1, Testis-specific serine/threonine-protein kinase 2 (Homo sapiens) (UniProt Q96PF2).
T1 sequence (whole entry): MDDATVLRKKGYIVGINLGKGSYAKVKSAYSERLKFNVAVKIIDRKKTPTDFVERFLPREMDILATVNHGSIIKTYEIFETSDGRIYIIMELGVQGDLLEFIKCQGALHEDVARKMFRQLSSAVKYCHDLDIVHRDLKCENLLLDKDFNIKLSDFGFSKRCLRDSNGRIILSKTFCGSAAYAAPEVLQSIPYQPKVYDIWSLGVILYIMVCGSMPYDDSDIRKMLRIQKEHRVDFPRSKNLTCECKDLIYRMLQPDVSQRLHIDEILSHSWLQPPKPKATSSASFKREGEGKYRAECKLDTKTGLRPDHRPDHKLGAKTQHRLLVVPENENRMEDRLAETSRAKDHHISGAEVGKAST
Conditions: at 1 µM.
As for `CC#CC(=O)Nc1cc2c(Nc3ccc(F)c(Cl)c3)ncnc2cn1`, the residual activity (usually the signal under treatment as a percentage of the control signal) was 87%. `Cn1cc(/C=C2\C(=O)Nc3ccc(S(N)(=O)=O)cc32)c2ccccc21`: the residual activity came to 72%.

In the case of `Oc1cccc(-c2nc(N3CCOCC3)c3oc4ncccc4c3n2)c1`, the residual activity was 93%. On to `CCN(CC)CCCCN1c2ccccc2Oc2ccc(Cl)cc21`, for which the residual activity stood at 109%. On to `COc1ccc(S(=O)(=O)N(CCO)c2ccccc2CN(C)C/C=C/c2ccc(Cl)cc2)cc1`, for which the residual activity was 101%. Turning to `O=C1NC(=O)C(c2cn(CCCO)c3ncccc23)=C1c1cnccn1`, the residual activity was found to be 59%. Then `c1ccc(-c2n[nH]cc2-c2ccnc3ccccc23)nc1`, with 96%; and `Nc1ccc2ncnc(NCCc3ccc(Oc4ccccc4)cc3)c2c1`, with 106%; and `COc1cc2ncc(-c3ccccc3)nc2cc1OC`, with 76%. As to `O=[N+]([O-])c1ccc(-c2nc(-c3ccc(F)cc3)c(-c3ccncc3)[nH]2)cc1`, the residual activity turned out to be 100%.

In the case of `Cc1cncc2cccc(S(=O)(=O)N3CCCN(C(=O)CN)C[C@H]3C)c12`, the residual activity stood at 80%. As for `Nc1n[nH]c2nc3ccccc3nc12`, the residual activity was found to be 95%.

Turning to `O=C(c1ccccc1)c1ccc(N2CCOCC2)cc1O`, the residual activity was 87%.

Consider `Oc1ccc(Nc2nc(-c3ccc(Cl)cc3)cs2)cc1`, for which the residual activity worked out at 101%. Consider `O=Nc1c(-c2c(O)[nH]c3ccccc23)[nH]c2ccccc12`, for which the residual activity turned out to be 95%.

As for `Cc1ccc(S(=O)(=O)/C=C/C#N)cc1`, the residual activity was found to be 92%. With `COc1cc2ncnc(N3CCN(C(=O)Nc4ccc(Oc5ccccc5)cc4)CC3)c2cc1OC` the figure was 96%; with `CNc1cc2c(Nc3cccc(Br)c3)ncnc2cn1`, 104%.

`COc1cc2nccc(Oc3ccc(NC(=S)NC(=O)c4ccccc4C)cc3)c2cc1OC`: the residual activity turned out to be 94%.
